Results reported in PubChem BioAssay (Tox21).
Inconclusive results are not listed. Calls of active or inactive are those of the source. Unless noted, the call rests on the fitted dose curve; in most records, active means well fitted curve in the direction sought with a large enough effect in the repeat runs; inconclusive means weak or mixed curves; inactive means no such curve, though single readings can be large; an effect the other way counts as inactive or inconclusive.

Experiments:
[1] = biological target: Androgen receptor (Homo sapiens) (UniProt P10275); assay: qHTS assay to identify small molecule antagonists of the androgen receptor (AR) signaling pathway (AID 743035; active means well fitted inhibition curve with a large enough effect in the signal ratio in the repeat runs, not every such curve was filed as active; the % refers to the signal ratio)
Sequence of Androgen receptor (Homo sapiens) (P10275 whole entry, looked up): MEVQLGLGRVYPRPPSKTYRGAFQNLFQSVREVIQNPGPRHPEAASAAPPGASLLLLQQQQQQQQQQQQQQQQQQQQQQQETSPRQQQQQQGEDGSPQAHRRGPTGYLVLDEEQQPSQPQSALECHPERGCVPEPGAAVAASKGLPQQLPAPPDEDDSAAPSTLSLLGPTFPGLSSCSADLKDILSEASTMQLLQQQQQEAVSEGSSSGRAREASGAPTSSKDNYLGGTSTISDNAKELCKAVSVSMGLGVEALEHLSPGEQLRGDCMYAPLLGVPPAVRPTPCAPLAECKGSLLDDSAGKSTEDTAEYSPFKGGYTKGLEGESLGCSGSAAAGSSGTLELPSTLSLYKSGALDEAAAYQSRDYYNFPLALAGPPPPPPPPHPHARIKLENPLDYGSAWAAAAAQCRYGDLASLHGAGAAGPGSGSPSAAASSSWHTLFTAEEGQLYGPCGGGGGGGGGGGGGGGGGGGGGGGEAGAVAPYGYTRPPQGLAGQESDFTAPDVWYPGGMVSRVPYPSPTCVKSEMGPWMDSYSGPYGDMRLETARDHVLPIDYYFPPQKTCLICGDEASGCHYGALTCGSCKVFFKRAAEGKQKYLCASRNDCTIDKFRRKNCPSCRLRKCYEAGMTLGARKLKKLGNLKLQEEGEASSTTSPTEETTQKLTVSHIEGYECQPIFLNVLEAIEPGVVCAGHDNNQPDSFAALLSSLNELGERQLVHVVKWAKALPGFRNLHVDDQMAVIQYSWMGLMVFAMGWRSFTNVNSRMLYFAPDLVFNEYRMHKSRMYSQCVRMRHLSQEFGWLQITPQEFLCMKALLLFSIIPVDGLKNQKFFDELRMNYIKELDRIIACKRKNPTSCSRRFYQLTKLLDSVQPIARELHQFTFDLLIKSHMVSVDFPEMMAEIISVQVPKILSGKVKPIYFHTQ
Procedure, shortened: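 HEK293 cells stably carrying UAS-beta-lactamase reporter, 2,000/well, given compounds plus R1881 agonist and incubated 16 h at 37C. LiveBLAzer B/G FRET substrate then added for 2 h at room temperature before fluorescence reading.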

[2] = biological target: Androgen receptor (Homo sapiens) (UniProt P10275); assay: qHTS assay to identify small molecule agonists of the androgen receptor (AR) signaling pathway (AID 743036; active means well fitted activation curve with a large enough effect in the signal ratio in the repeat runs, with a control signal flat, not every such curve was filed as active; the % refers to the signal ratio)
Procedure, shortened: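 In this Tox21 qHTS, 2,000 HEK293 AR-bla cells per well were incubated with compounds for 16 h at 37C and 5% CO2. Fluorescence intensity was recorded 2 h after adding LiveBLAzer B/G FRET substrate at room temperature.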

[3] = biological target: Androgen receptor (Homo sapiens) (UniProt P10275); assay: qHTS assay to identify small molecule agonists of the androgen receptor (AR) signaling pathway using the MDA cell line (AID 743040; further: nearly all actives have a fitted effect of over 20% in size)
Procedure, shortened: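 Human breast carcinoma MDA-kb2 reporter cells (MMTV-luc, AR/GR elements) were treated for 16 h at 37C in 0% CO2 following a 5 h settling period. Signal was quantified by ONE-Glo luminescence.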

[4] = qHTS assay to identify small molecule antagonists of the androgen receptor (AR) signaling pathway using the MDA cell line - cell viability counter screen (AID 743041; further: nearly all actives have a fitted effect of over 45% in size)
Procedure, shortened: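 Same-well cytotoxicity was assessed by CellTiter-Fluor in MDA-kb2 AR-luc cells after 16 h of compound treatment under R1881 agonism.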

[5] = biological target: Androgen receptor (Homo sapiens) (UniProt P10275); assay: qHTS assay to identify small molecule antagonists of the androgen receptor (AR) signaling pathway using the MDA cell line (AID 743042; further: nearly all actives have a fitted effect of over 55% in size)
Procedure, shortened: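 MDA-kb2 breast carcinoma cells carrying MMTV-luciferase (AR/GR responsive) were co-treated with compounds and the agonist R1881 for 16 h at 37C. Inhibition read as ONE-Glo luminescence; CellTiter-Fluor fluorescence measured in parallel for cytotoxicity.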

[6] = qHTS assay to identify small molecule antagonists of the thyroid receptor (TR) signaling pathway (AID 743065); further: series mostly up to about 70 µM; nearly all actives have a fitted effect of over 55% in size
Procedure, shortened: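 GH3.TRE-Luc rat pituitary cells (two TREs driving luciferase) were dosed with compound, then stimulated with 1 nM T3 (final) for 23.5 h at 37 C. ONE-Glo luminescence was the read-out, with CellTiter-Fluor fluorescence as the cytotoxicity counter-screen.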

[7] = system: thyroid hormone receptor (rat, GH3 cells); assay: qHTS assay to identify small molecule agonists of the thyroid receptor (TR) signaling pathway (AID 743066; calls by dose curve)
[8] = biological target: Estrogen receptor (Homo sapiens) (UniProt P03372); assay: qHTS assay to identify small molecule antagonists of the estrogen receptor alpha (ER-alpha) signaling pathway (AID 743069; active means well fitted curve in the direction sought with a large enough effect in the signal ratio in the repeat runs, not every such curve was filed as active; the % refers to the signal ratio)
Sequence of Estrogen receptor (Homo sapiens) (P03372 whole entry, looked up): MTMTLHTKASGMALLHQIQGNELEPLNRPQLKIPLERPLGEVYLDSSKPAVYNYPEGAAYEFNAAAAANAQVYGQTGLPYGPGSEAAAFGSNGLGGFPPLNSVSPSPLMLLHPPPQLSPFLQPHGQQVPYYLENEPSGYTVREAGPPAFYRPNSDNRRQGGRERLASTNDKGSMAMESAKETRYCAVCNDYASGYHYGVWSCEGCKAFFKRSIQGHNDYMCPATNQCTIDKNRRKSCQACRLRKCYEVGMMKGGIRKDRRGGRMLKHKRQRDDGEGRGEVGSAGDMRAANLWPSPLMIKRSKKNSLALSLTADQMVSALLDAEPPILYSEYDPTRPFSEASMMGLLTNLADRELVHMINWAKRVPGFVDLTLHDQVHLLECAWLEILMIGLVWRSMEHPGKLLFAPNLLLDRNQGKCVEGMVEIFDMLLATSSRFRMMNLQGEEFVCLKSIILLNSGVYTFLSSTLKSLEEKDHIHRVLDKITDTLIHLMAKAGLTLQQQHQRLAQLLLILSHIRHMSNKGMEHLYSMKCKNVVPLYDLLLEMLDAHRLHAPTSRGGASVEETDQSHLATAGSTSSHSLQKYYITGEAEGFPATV
Procedure, shortened: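 Reporter cells (ER-alpha-bla, HEK293 background) are conditioned overnight in stripped-serum medium (2% charcoal-stripped FBS). Compound and 17beta-estradiol exposure runs 18 hr at 37C, 5% CO2.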

[9] = qHTS assay to identify small molecule antagonists of the estrogen receptor alpha (ER-alpha) signaling pathway - cell viability counter screen (AID 743074; calls by dose curve;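 further: HEK293 cells carrying ER-alpha-UAS-bla reporter stimulated with 17beta-estradiol; nearly all actives have a fitted effect of over 45% in size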)
[10] = biological target: Estrogen receptor (Homo sapiens) (UniProt P03372); assay: qHTS assay to identify small molecule agonists of the estrogen receptor alpha (ER-alpha) signaling pathway (AID 743075; calls by dose curve;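 further: HEK293 GripTite cells with ER-alpha and UAS-driven beta-lactamase reporter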)
[11] = biological target: Estrogen receptor (Homo sapiens) (UniProt P03372); assay: qHTS assay to identify small molecule agonists of the estrogen receptor alpha (ER-alpha) signaling pathway using the BG1 cell line (AID 743079); further: nearly all actives have a fitted effect of over 20% in size
[12] = qHTS assay to identify small molecule antagonists of the estrogen receptor alpha (ER-alpha) signaling pathway using the BG1 cell line (AID 743080; calls by dose curve;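 further: BG1 cells stimulated with 17beta-estradiol alongside compound; series mostly up to about 70 µM; nearly all actives have a fitted effect of over 25% in size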)
Procedure, shortened: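 Quantitative HTS on the Tox21 10K library: BG1 cells with endogenous ER-alpha and ERE-luciferase reporter, 17beta-estradiol stimulation, 21.5 h compound exposure, luminescence endpoint with parallel fluorescence cytotoxicity counter-read.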

[13] = qHTS assay to identify small molecule antagonists of the estrogen receptor alpha (ER-alpha) signaling pathway using the BG1 cell line - cell viability counter screen (AID 743081);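 further: compound given together with 17beta-estradiol as the ER stimulus; series mostly up to about 70 µM; nearly all actives have a fitted effect of over 45% in size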
Aromatase (Homo sapiens) = Aromatase (Homo sapiens) (UniProt P11511); assay: qHTS assay to identify aromatase inhibitors (AID 743083); further: series mostly up to about 70 µM; nearly all actives have a fitted effect of over 55% in size
Sequence of Aromatase (Homo sapiens) (P11511 whole entry, looked up): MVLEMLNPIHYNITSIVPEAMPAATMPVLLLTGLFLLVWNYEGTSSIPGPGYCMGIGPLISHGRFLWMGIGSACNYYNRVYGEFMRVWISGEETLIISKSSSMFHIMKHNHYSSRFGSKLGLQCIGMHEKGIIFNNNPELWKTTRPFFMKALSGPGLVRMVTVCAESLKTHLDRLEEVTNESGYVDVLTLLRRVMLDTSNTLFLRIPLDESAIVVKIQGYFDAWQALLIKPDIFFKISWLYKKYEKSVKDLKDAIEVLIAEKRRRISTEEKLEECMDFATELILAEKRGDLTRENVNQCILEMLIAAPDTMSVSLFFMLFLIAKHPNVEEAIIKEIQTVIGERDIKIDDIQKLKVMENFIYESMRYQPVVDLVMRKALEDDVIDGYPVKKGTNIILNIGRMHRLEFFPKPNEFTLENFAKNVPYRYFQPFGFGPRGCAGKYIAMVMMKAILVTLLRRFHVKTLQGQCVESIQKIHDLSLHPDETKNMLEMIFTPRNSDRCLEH

[14] = qHTS assay to identify aromatase inhibitors - cell viability counter screen (AID 743084);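 further: cells stimulated with testosterone during compound exposure; nearly all actives have a fitted effect of over 55% in size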
[15] = biological target: Aryl hydrocarbon receptor (Homo sapiens) (UniProt P35869); assay: qHTS assay to identify small molecule that activate the aryl hydrocarbon receptor (AhR) signaling pathway (AID 743085);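 further: HG2L7.5c1 human HepG2 liver cells with stably integrated DRE-driven firefly reporter; series mostly up to about 70 µM; nearly all actives have a fitted effect of over 15% in size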
Sequence of Aryl hydrocarbon receptor (Homo sapiens) (P35869 whole entry, looked up): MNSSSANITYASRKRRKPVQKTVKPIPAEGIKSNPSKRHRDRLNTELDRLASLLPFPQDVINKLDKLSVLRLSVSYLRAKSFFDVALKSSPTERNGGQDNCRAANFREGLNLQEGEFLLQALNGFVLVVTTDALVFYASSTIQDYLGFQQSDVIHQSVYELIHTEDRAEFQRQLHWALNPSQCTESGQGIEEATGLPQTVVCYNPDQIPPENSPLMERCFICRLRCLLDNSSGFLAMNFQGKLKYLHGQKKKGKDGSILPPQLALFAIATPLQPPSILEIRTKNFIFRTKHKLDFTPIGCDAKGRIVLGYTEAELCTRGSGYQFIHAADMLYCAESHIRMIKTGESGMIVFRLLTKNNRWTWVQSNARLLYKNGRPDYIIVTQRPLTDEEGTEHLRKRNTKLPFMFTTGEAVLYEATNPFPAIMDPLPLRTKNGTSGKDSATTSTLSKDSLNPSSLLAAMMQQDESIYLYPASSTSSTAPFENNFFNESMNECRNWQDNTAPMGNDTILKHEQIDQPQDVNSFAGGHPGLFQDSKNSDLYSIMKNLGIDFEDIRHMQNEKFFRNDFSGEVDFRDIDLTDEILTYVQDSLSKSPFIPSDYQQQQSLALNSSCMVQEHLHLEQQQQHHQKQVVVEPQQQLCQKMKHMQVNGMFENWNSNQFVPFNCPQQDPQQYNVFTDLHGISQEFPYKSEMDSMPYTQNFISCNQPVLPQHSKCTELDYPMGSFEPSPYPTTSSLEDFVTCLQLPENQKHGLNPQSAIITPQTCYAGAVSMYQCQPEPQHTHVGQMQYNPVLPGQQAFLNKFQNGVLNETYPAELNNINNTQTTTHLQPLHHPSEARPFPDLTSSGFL
Procedure, shortened: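 Measured in HG2L7.5c1 cells: CellTiter-Fluor signal (30 min incubation, 37C) for viability, then luciferase luminescence (30 min, room temperature). Compound contact time was 24 h at 37C, following a 5 h pre-incubation.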

[16] = qHTS assay to identify small molecule that activate the aryl hydrocarbon receptor (AhR) signaling pathway - cell viability counter screen (AID 743086);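 further: HepG2 liver cells carrying the AhR DRE luciferase reporter; series mostly up to about 70 µM; nearly all actives have a fitted effect of over 45% in size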
Procedure, shortened: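 HepG2-AhR-luc (HG2L7.5c1) cells, 4000/well, treated 24 h at 37 C with compound; viability measured as CellTiter-Fluor fluorescence after 30 min in the same wells as the luciferase read.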

[17] = biological target: Peroxisome proliferator-activated receptor gamma (Homo sapiens) (UniProt P37231); assay: qHTS assay to identify small molecule agonists of the peroxisome proliferator-activated receptor gamma (PPARg) signaling pathway (AID 743094; active means well fitted activation curve with a large enough effect in the signal ratio in the repeat runs, not every such curve was filed as active; the % refers to the signal ratio)
Sequence of Peroxisome proliferator-activated receptor gamma (Homo sapiens) (P37231 whole entry, looked up): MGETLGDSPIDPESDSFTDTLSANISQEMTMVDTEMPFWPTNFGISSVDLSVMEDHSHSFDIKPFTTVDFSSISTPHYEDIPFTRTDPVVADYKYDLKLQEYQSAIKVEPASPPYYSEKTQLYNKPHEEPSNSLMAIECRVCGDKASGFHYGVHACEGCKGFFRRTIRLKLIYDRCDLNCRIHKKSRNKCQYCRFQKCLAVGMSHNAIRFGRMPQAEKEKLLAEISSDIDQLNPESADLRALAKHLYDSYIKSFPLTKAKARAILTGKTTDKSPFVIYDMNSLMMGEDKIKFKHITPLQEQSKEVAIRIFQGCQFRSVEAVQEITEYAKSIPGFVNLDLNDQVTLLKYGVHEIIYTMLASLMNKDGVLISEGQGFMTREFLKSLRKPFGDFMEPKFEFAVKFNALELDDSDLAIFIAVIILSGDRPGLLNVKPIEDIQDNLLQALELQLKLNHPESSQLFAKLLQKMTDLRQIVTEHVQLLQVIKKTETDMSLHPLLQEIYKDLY
Procedure, shortened: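 GeneBLAzer PPARg UAS-bla HEK293H cells were plated, rested 5 h, then exposed to compounds for 17 h at 37C. Beta-lactamase activity was read by LiveBLAzer B/G FRET substrate fluorescence after 1 h at room temperature.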

[18] = qHTS assay to identify small molecule antagonists of the estrogen related receptor (ERR) signaling pathway - cell viability counter screen (AID 1224818); further: series mostly up to about 46 µM
Procedure, shortened: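 ERR cells, 2,000 per well, compound added after 6 h and incubated 17.5 h at 37 C. Viability read by CellTiter-Fluor fluorescence after a further 30 min at 37 C.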

[19] = qHTS assay to identify small molecule antagonists of the estrogen related receptor (ERR) signaling pathway (AID 1224819;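 further: luminescence from an ERR-driven luciferase reporter measured with One-Glo reagent; series mostly up to about 46 µM; nearly all actives have a fitted effect of over 50% in size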)
Procedure, shortened: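 ERR reporter cell line (NTP) plated at 2,000 cells/well, settled 6 h at 37C/5% CO2, then exposed to LOPAC compounds for 18 h at 37C. One-Glo luciferase luminescence read after 30 min at room temperature.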

[20] = qHTS assay to identify small molecule agonists of the estrogen related receptor (ERR) signaling pathway (AID 1224820)
Procedure, shortened: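 Quantitative HTS of the LOPAC library used NTP ERR reporter cells treated 18 h at 37 C. Signal is luminescence after One-Glo addition and a 30 min room-temperature incubation.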

[21] = system: estrogen-related receptor alpha (ERRalpha) with PGC-1alpha coactivator, human; assay: qHTS assay to identify small molecule antagonists of the estrogen related receptor signaling pathway with the pleiotropic PPARgamma coactivator (PGC) (AID 1224821; calls by dose curve;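 further: series mostly up to about 46 µM; lower luminescence signal means antagonism of PGC/ERR signalling; nearly all actives have a fitted effect of over 50% in size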)
Procedure, shortened: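 Quantitative HTS for antagonism: PGC/ERR cells received compounds after 6 h attachment and were incubated 18 h at 37 C, with luminescence (One-Glo) as the endpoint.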

[22] = qHTS assay to identify small molecule antagonists of the estrogen related receptor signaling pathway with the pleiotropic PPARgamma coactivator (PGC) cell viability counter screen (AID 1224822; further: series mostly up to about 46 µM)
Procedure, shortened: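 PGC/ERR cells rested 6 h, then compound-treated 17.5 h at 37 C. CellTiter-Fluor added for 30 min at 37 C, viability measured by fluorescence intensity.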

[23] = qHTS assay to identify small molecule agonists of the estrogen related receptor signaling pathway with the pleiotropic PPARgamma coactivator (PGC) (AID 1224823)
Procedure, shortened: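 Cell-based luciferase assay in the NTP-supplied PGC/ERR line, 2,000 cells/well; 18 h compound exposure at 37 C, luminescence after One-Glo.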

[24] = qHTS assay to identify small molecule phospholipidosis (PLD) inducers (AID 1259344; active means well fitted curve in the direction sought with a large enough effect; an effect the other way counts as inactive or inconclusive)
Procedure, shortened: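 Quantitative HTS in HepG2: compound plus LipidTOX Red dye for 24 h, paraformaldehyde fixation with Hoechst 33342, widefield high-content imaging; amiodarone as positive and DMSO as negative control.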

Measured: Potency

NC(=O)CN1CC(O)CC1=O (stereo not given)
inactive: all assays above
